In PubChem BioAssay (NCI):
About 83,000 compounds went through this panel and 20% of them were active in at least one assay; those are over-represented in the sample as a whole.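 Cell lines were cultured in 96-well plates, exposed to a single compound concentration, and assessed for percent growth 48 hours later.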 Active and inactive are the calls of the source. The calls were made as follows: active = growth percent below 10; inactive = the rest.

The compounds below were run on KM12 colon (assay: NCI-60 one-dose screen, 48 h (100 = growth as untreated, 0 = no growth, -100 = all killed)). Conditions: 10 µM unless noted.

Structure (SMILES)	growth
O=S(=O)(NCCCNc1cc(-c2cn(-c3ccccc3)nc2-c2cccc(O)c2)ccn1)c1ccc(Cl)cc1	12.5% (inactive)
COc1ccc(-c2nc3sccn3c2-c2ccnc(NCCCNS(=O)(=O)c3ccc(C)cc3)n2)cc1	20.6% (inactive)
O=C1c2ccccc2C(=O)c2c1oc1oc3c(c(=O)c21)c(=O)n(-c1ccccc1)c1ccccc31	18.9% (inactive)
C#CCC1(c2ccc(F)c(F)c2)NS(=O)(=O)c2ccccc21 (centres undefined)	102% (inactive)
Cc1nc(Nc2cccnc2)sc1C(=O)/C=C/c1ccc(F)cc1	11.3% (inactive)
CCC#CC[C@H]1C/C=C2/C(=O)C=C[C@@H]2C/C=C\CCCC(=O)O1	-48.8% (active)
CNC(=O)Cc1nc(-c2cccc(NS(=O)(=O)c3c(F)cccc3F)c2F)c(-c2ccnc(Nc3ccccc3)n2)s1	70.2% (inactive)
CC(=O)Nc1ccc2c(c1)/C(=C\C=C/c1ccc([N+](C)(C)C)cc1)c1ccccc1-2	97.1% (inactive)
COc1cc(OC)cc(-c2n[nH]nc2-c2ccc3c(c2)OCO3)c1	25.1% (inactive)
O=C1CCC/C=C\C[C@H]2C=CC(=O)/C2=C/C[C@H](C/C=C\CC(F)(F)F)O1	-71.3% (active)
O=C(Nc1cccc(Cl)c1)c1cc([N+](=O)[O-])ccc1O	43.1% (inactive)
O=C1N=C(c2c(-c3[nH]c(=O)c4ccc(Br)cc4c3O)c(O)c3ccccc3c2O)C(=O)c2cc(Br)ccc21	-53.2% (active)
COc1cc(-n2nc(C(=O)Nc3ccc(C(=O)O)cc3)nc2-c2ccccc2)cc(OC)c1OC	105% (inactive)
COc1ccc(OC)c(-c2ccc(-c3ccccc3N)c3[nH]c4ccccc4c23)c1	72.9% (inactive)
COc1ccc(S(=O)(=O)Nc2cc(/C=C\c3cc(OC)c(OC)c(OC)c3)cc(OC)c2OC)cc1OC	21.7% (inactive)
Cc1cc(NC(=O)COC(=O)c2sc3cc(F)ccc3c2Cl)no1	108% (inactive)
Nc1c(C(=O)Nc2cccc(C(F)(F)F)c2)sc2nc3c(cc12)C(O)CCC3 (centres undefined)	18.1% (inactive)
CC(=O)C1CCC(C)=CC1=O (centres undefined)	110% (inactive)
COc1ccc(-c2nc3sccn3c2-c2ccnc(NCCCNS(=O)(=O)c3ccc(F)cc3)n2)cc1	9.82% (active)
COc1cc(-c2csc(NC(=O)Nc3ccc(Cl)cc3Cl)n2)cc(OC)c1OC	24.6% (inactive)

Structure (SMILES)	growth
CCSc1nnc(Nc2ccc(C(C)C)cc2)s1	83.9% (inactive)
CCOC(=O)CC/C(C)=N\Nc1ccc([N+](=O)[O-])cc1	22.2% (inactive)
Cc1ccc2c(c1)C(=O)C(c1c(-c3[nH]c(=O)c4ccc(C)cc4c3O)c(O)c3ccccc3c1O)=NC2=O	18.5% (inactive)
CN(C)CCCNC(=O)C(c1ccccc1)c1ccccc1	111% (inactive)
COc1ccc(-c2nnc(COc3ccc(NC(=O)Nc4ccc(Cl)c(C(F)(F)F)c4)cc3F)o2)cc1	4.64% (active)
O=c1oc2cc(OS(=O)(=O)c3ccc(F)cc3)ccc2c2c1CCCCC2	55.1% (inactive)
Nc1nc(-c2ccccc2)cs1	106% (inactive)
COc1ccc(C(=O)/C=C/c2cccc([N+](=O)[O-])c2)c(OC)c1	13.2% (inactive)
C=CCOc1cccc(/C=C/C(=O)c2sc(Nc3cccnc3)nc2C)c1	24% (inactive)
Cc1cc(Nc2nc(C(=O)Nc3ccccc3)nc3ccccc23)n[nH]1	28% (inactive)
CC1CCN(C(=O)CSc2nc3sc4c(c3c(=O)[nH]2)CCCC4)CC1	120% (inactive)
COc1ccc(-c2nc(-c3nc4ccc(F)cc4[nH]3)cc3c2[nH]c2ccccc23)cc1	23.4% (inactive)
CC/C=C\C[C@H](O)C/C=C1/C(=O)C(Cl)=C[C@@H]1C/C=C\CCCC(=O)O	46.4% (inactive)
O=c1[nH]c2ccccc2cc1-c1nnc(Cc2ccccc2)o1	77.8% (inactive)
COc1ccc(C2CC(c3cccs3)=NN2c2ccc(S(=O)(=O)NC(=O)Nc3ccc(C)cc3)cc2)cc1 (centres undefined)	97.4% (inactive)
CCSc1nnc(NC(=O)COc2ccc(Cl)cc2C)s1	109% (inactive)
COc1ccc(Cn2c(SC)nc(=O)n(Cc3ccc(Cl)cc3)c2=O)cc1	97.5% (inactive)
O=C(Nc1ccc(Br)c(Cl)c1)c1cc(F)ccc1O	2.98% (active)
O=C(CCl)NCCNc1nccc(Nc2ccc(S(=O)(=O)Nc3ccccn3)cc2)n1	34% (inactive)
